From PubChem BioAssay
Active and inactive are the calls of the source. How the calls were made is not given here.

molecular target: Pantothenate synthetase (Mycobacterium tuberculosis (strain ATCC 25618 / H37Rv)) (UniProt P9WIL5); experiment: Recombinant Mtb pantothenate synthetase (PanC) inhibitors, coupled enzyme, confirmatory (AID 375); conditions: coupled enzyme assay; at 10 µM, hits give high values;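 further: 0% = full reaction with vehicle and 100% = no enzyme background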
Sequence (P9WIL5 whole entry, looked up): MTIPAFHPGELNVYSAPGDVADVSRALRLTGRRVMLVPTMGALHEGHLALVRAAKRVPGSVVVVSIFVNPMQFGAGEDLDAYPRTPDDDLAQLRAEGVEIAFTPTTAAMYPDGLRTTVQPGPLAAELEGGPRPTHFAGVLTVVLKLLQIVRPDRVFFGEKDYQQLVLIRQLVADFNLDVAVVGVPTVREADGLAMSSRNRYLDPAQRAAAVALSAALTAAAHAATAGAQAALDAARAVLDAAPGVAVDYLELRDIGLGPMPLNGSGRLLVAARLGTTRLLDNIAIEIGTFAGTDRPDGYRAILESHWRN

Structure (SMILES) | inhibition
COc1ccc(S(=O)(=O)n2nc(OC(=O)c3ccc(C)cc3)cc2N)cc1 | 5% (inactive)
COc1ccc(C(=O)Nn2c(SCC(=O)NCC3CCCO3)nc3ccccc3c2=O)cc1 (stereo not given) | 2% (inactive)
CCC(Sc1nc(-c2ccccc2)c(C#N)c(=O)[nH]1)C(=O)Nc1cc(C)on1 (stereo not given) | 0% (inactive)
COc1ccc(N2CCN(CCNS(=O)(=O)c3cccc4nsnc34)CC2)cc1 | 2% (inactive)
Cc1cccc2cc(C#N)c(NCCNC(=O)NC3CCCCC3)nc12 | 1% (inactive)
CC(=O)Nc1ccc2c(c1)nc(CCNC(=O)c1ccccc1)n2C | 0% (inactive)
COc1ccc(C(=O)N(Cc2ccco2)C(C(=O)NC2CCCC2)c2ccc(O)cc2)cc1OC (stereo not given) | 0% (inactive)
Cc1cc(C(=O)Nc2c(F)cc(F)cc2Br)no1 | 0% (inactive)
CCOC(=O)c1oc2cccc(OC(C)=O)c2c1C | 4% (inactive)
Cc1nc(-c2ccc(NC(=O)c3cccs3)cc2)cs1 | 0% (inactive)
O=C(CNS(=O)(=O)c1ccc(Br)s1)N1CCN(c2ncccn2)CC1 | 0% (inactive)
CCOc1cc(C)c(C(C)C)cc1S(=O)(=O)N1CCN(C)CC1 | 0% (inactive)
CCOc1ccccc1-n1c(SCC(=O)NC(C)CC)nnc1-c1ccoc1C (stereo not given) | 0% (inactive)
CCOc1cc(C2Nc3ccccc3C(=O)N2c2ccccc2OC)ccc1O (stereo not given) | 0% (inactive)
O=S(=O)(c1ccc2ccccc2c1)N1CCCCC1 | 0% (inactive)
CS(=O)(=O)c1ccc2nc(NC(=O)C3C4C=CC(C4)C3C(=O)O)sc2c1 (stereo not given) | 1% (inactive)
CNC(=O)c1ccsc1NC(=O)CN1C(=O)CCC1=O | 0% (inactive)
CCCOc1ccc(S(=O)(=O)NCCCN2CCOCC2)c2ccccc12 | 0% (inactive)
COc1ccc(OCCCC(=O)Nc2nncs2)cc1 | 0% (inactive)
CC(C)c1nnc(NC(=O)Cc2cccs2)s1 | 0% (inactive)

Structure (SMILES) | inhibition
O=c1c2[nH]c3ccccc3c2ncn1CCCn1ccnc1 | 0% (inactive)
CCN(CC)S(=O)(=O)c1ccc(Br)c(OC)c1 | 0% (inactive)
O=c1c(-c2ccc(F)cc2)coc2c3c(ccc12)OCCO3 | 11% (inactive)
O=C(c1ccc(Br)cc1)N1CCN(S(=O)(=O)c2ccccc2)CC1 | 0% (inactive)
NS(=O)(=O)c1ccc(NC(=O)CSc2nnc(Cc3cccs3)n2-c2ccccc2)cc1 | 1% (inactive)
COC(=O)c1cc(Br)c(=O)n(CCC2=CCCCC2)c1 | 0% (inactive)
CN(C)CCC=C1c2ccccc2CCc2ccccc21 | 0% (inactive)
COCCNC(=O)CN1CCC(NC(=O)Nc2ccc(C(F)(F)F)cc2)CC1 | 4% (inactive)
O=C(Nc1ccc(S(=O)(=O)N2CCCCCC2)cc1)c1ccco1 | 2% (inactive)
Cc1ccc2oc(=O)c3cnn(CC(=O)NCCC(C)C)c3c2c1 | 0% (inactive)
COc1cc(NC(=O)c2nccnc2C(=O)O)cc(OC)c1 | 5% (inactive)
CCCn1c(=N)n(CC(=O)c2cccs2)c2ccccc21 | 3% (inactive)
N#Cc1c(SCC(=O)N2CCOCC2)nsc1SCC(=O)N1CCOCC1 | 0% (inactive)
COc1ccc(-n2c(Cc3cccn3C)nnc2SCC(=O)Nc2cccc(Cl)c2)cc1 | 2% (inactive)
Cc1cc(C)nc(/N=C2\NC(=O)CC(C(=O)O)N2c2ccc(Cl)cc2)n1 (stereo not given) | 0% (inactive)
CN(CC(=O)N1CCCCC1)S(=O)(=O)c1cccc2cccnc12 | 0% (inactive)
C/C=C(\C)c1nnc(NC(=O)OCC)s1 | 0% (inactive)
COc1cccc(/C=N/n2cnnc2)c1OCc1ccccc1 | 0% (inactive)
CC1(C)Cc2ccccc2C(N)=C1C#N | 5% (inactive)
O=C(NC1CCCCC1NC(=O)c1ccco1)c1ccco1 (stereo not given) | 0% (inactive)
